Most compounds without a hit are left out; they make up all but 10% or so of the library.
RORgamma inh = blocks mouse ROR gamma transcriptional activity. hit rate 5.4% among 310,000. Drosophila S2 Gal4-RORgamma UAS-luciferase reporter, 20 h. P51450. Potency, µM (highest dose often 53.6 µM), for inactives: at the highest dose activity change, negative = inhibition, most hits filed as inhibitors; note: % is set by controls: 0 for no effect and ±100 for the full control effect; nearly all actives have a fitted effect of over 60% in size
Target sequence (P51450 whole entry, looked up, the tested form may be a part): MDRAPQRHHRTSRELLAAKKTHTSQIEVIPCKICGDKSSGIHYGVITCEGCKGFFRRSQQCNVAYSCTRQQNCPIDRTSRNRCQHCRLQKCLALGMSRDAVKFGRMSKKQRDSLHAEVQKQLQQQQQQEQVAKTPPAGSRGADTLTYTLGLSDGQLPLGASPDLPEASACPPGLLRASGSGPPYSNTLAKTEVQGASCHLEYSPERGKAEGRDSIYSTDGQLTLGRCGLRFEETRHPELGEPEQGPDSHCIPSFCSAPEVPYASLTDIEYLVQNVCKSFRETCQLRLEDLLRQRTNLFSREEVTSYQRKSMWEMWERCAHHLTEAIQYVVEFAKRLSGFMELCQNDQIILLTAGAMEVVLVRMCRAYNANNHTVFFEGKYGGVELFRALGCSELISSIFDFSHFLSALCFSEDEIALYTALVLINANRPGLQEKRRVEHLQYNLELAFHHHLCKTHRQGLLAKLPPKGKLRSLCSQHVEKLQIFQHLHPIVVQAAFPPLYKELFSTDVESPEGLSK
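Stably transfected Drosophila Schneider cells are the test system, with ROR gamma fused to Gal4 and luciferase under UAS control; luminescence is read after 20 hr of 700 uM copper sulfate induction at ambient temperature.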
ELG1 repair inh = inhibitors of ELG1-dependent DNA repair in HEK293T cells | HEK293T ELG1-luciferase reporter, luminescence, 16 h; DNA damage induced by 5-fluorouridine | hit rate 2.3% among 330,000 | AID 504467 | Potency, µM (titrated, usually from 46.1 µM), for the others: top-dose activity change, negative = inhibition, most hits filed as inhibitors; note: % is set by controls: 0 for no effect and ±100 for the full control effect; nearly all actives have a fitted effect of over 55% in size
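In this reporter screen, reduction of luminescence relative to DMSO vehicle indicated activity. Compounds and 5-fluorouridine were added together to 2,000 cells per well, incubated for 16 hr at 37 °C, then developed with ONE-Glo.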
Gal4-VP16 FLuc = Gal4-VP16 reporter inhibition counter-screen | hit rate 3.5% among 310,000 | Potency, µM (top dose mostly 53.6 µM), without a hit: at the highest dose activity, negative = inhibition, actives largely listed as inhibitors | AID 2546 | Drosophila S2 Gal4-VP16 UAS-luciferase, luminescence, 20 h;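 note: Gal4-VP16 expression switched on by copper sulfate through the metallothionein promoter; % is set by controls: 0 for no effect and ±100 for the full control effect; nearly all actives have a fitted effect of over 50% in size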
SW480 rerep = DNA re-replication induction in SW480 cells; Potency, µM (doses to about 46.1 µM), without a hit: top-dose re-replication activation, most hits filed as activators; hit rate 1.8% among 340,000; SW480 DNA re-replication, Hoechst DNA content imaging, 48 h; AID 624297; note: % of control where 0% means no effect; nearly all actives have a fitted effect of over 55% in size
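Compounds, transferred as 23 nL by pin tool, were incubated with cells for 48 hr; DNA content per nucleus was then quantified by Hoechst staining and fluorescence plate imaging.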
MCF10A rereplic = induces DNA re-replication in MCF 10a normal breast cells | hit rate 2.9% among 350,000 | MCF 10A DNA re-replication, Hoechst nuclear intensity, 48 h | Potency, µM (top dose mostly 46.1 µM), for inactives: at the highest dose activity, positive = re-replication, usual class: activators; note: % of control where 0% means no effect; nearly all actives have a fitted effect of over 50% in size
An asterisk follows results filed as active; ? = inconclusive; / = not tested or not shown; [ ] = remark or other dose. Calls come from the whole dose curve; as a rule, active = well fitted curve in the direction sought with a large enough effect; inconclusive = small, poorly fitted or top-dose-only effect, or another doubt; inactive = no such curve, though single readings can be large; an effect the other way counts as inactive or inconclusive. Potency is the fitted concentration of half-maximal effect.

SMILES	RORgamma inh	ELG1 repair inh	Gal4-VP16 FLuc	SW480 rerep	MCF10A rereplic
COc1cnc(-c2ccccn2)nc1Oc1c(C)cccc1C	7.08µM*	?	20µM*	?	?
CCCCn1c(C)cc2c(c1=O)C1O[C@](c3ccsc3)(Cc3cc(OC)c(OC)cc31)O2	-2.7%[10 µM]	/	-5.2%[10 µM]	/	/
CC(C)(C)N1NC2(CCCCC2)NC1=S	20.2%	-8.1%	-1.6%	0.8%	-1.6%
O=c1c(-c2cccc(Cl)c2)nc2cncnc2n1Cc1ccc(F)cc1	10.9%	/	0.1%	/	/
S=C(Nc1ccc(Cl)cc1Cl)Nc1ccccc1Oc1ccccc1	10µM*	-3.7%	?	-14.1%	?
COc1ccc(-c2csc(C(C#N)=C(O)CSc3nccn3C)n2)cc1OC	/	/	/	-2.2%	-33.7%
Cc1coc2c1C(=O)C(=O)c1c-2ccc2c(C)cccc12	?	?	-19.1%	5.17µM*	?
Cc1ccc(S(=O)(=O)Nc2ccc(-c3cn4ccc(C)cc4n3)cc2)cc1	?	-29.5%	-1.0%	0.731µM*	20.6µM*
COc1ccc2c(COC(=O)[C@H](C)NS(=O)(=O)c3ccccc3F)cc(=O)oc2c1	/	24.6%	/	-5.9%	1.8%
O=C(NC(=S)N1CCN(c2ccccc2)CC1)c1ccco1	/	?	/	-6.2%	0.6%
CS(=O)(=O)c1ccccc1-c1nnc(NC(=O)Cc2ccccc2)o1	11.2µM*	-7.3%	?	4.6%	-0.7%
Cc1cc(C(=O)O)cc(S(=O)(=O)Nc2ccccc2C(=O)NC2CC2)c1C	/	15.8%	/	-1.2%	-0.9%
COc1ccc([C@H]2CC(=O)C=C(c3cccc(Br)c3)C2)cc1	/	2.4%	/	-1.7%	?
CCNC(=S)N/N=C(\C)c1cccc(C(F)(F)F)c1	1.26µM*	24.7%	4.47µM*	-2.9%	-2.8%
Cc1cc(C)n2cc(COc3ccc4ccccc4c3)nc2n1	-2.2%	?	-16.0%	-7.0%	9.2%
CCc1nnc(N/N=C/c2ccc(N3CCC(C)CC3)c([N+](=O)[O-])c2)n1N	10µM*	-0.6%	?	?	?
CNCCCC1c2ccccc2C=Cc2ccccc21	25.2%	-18.7%	-0.9%	?	?
Cc1ccc(NC(=S)N(C)C)cc1C	?	11.2%	?	-12.5%	10.5%
CC1C(=O)NN=C1C(=O)N/N=C\C(Br)=C\c1ccccc1 (stereo not given)	1.26µM*	?	1.58µM*	?	?
O=C1c2ccccc2NC(c2ccc(-c3ccc(Br)cc3)o2)N1O (stereo not given)	7.08µM*	?	?	?	?
Cc1ccc2nc(N3CCC(C(=O)O)CC3)nc(-c3ccccc3)c2c1	13.6%	14.2%	-11.4%	0.1%	20.6µM*
Cn1nnnc1SC1CC(=O)N(c2ccccc2)C1=O (stereo not given)	7.94µM*	5.6%	?	?	?
CCOc1ccc(NC(=S)NC(=O)c2ccco2)cc1	6.31µM*	?	?	-0.4%	-2.3%
CC1CCCCN1CCCNC(=O)CN1C(=O)c2cccnc2Oc2ccccc21 (stereo not given)	-3.9%	5.4%	0.1%	-8.8%	-1.7%
CCCCCCCCCCCCCC[C@@H](O)[C@@H](O)[C@@H](N)CO	-1.3%	/	-13.8%	/	/
SMILES	RORgamma inh	ELG1 repair inh	Gal4-VP16 FLuc	SW480 rerep	MCF10A rereplic
COc1ccc(-c2nc3ccccc3n2Cc2ccccc2)cc1	3.98µM*	-16.3%	?	-4.8%	6.0%
CCCCCCCCCCOC(=O)Cn1c(COc2ccccc2OC)[n+](C)c2ccccc21	?	?	4.47µM*	?	5.8µM*
O=C(COC(=O)c1cccc(S(=O)(=O)Nc2ccc(F)cc2)c1)NCCN1C(=O)CSC1=O	/	-7.0%	/	-73.0%	-12.7%
O=C(CN1CCCC1)Nc1ccccc1Sc1ccc(Cl)cc1	32.3%	6.2%	-12.5%[10 µM]	-0.6%	?
CCOc1ccccc1N1CC(C(=O)NNC(=O)c2cc(OC)c(OC)c(OC)c2)CC1=O (stereo not given)	/	4.5%	/	-3.2%	-4.2%
CCn1nnc(NC(=O)CSc2ccc(Cl)cc2)n1	1.1%	6.8%	10.5%	-11.5%	-4.8%
O=C(CCS(=O)(=O)c1ccc(F)cc1)Nc1nnc(-c2ccco2)o1	/	-12.6%	/	18.4µM*	?
C=CCc1cccc(/C=N/NC(=O)C[n+]2ccccc2)c1O	?	?	-11.3%	?	24.7%
O=C(Nc1cccc(S(=O)(=O)NC2=NCCC2)c1)c1cc(-c2ccco2)nc2ccccc12	-1.8%	-26.3%	-1.4%	-73.1%	0.1%
C=CCOc1ccc(-c2n[nH]c(=S)o2)cc1	11.2µM*	?	-21.9%	0.3%	-0.2%
C=CCc1cccc(/C=N/NC(=O)C(C)Nc2cccc(C)c2)c1O (stereo not given)	0.0398µM*	?	2.51µM*	3.26µM*	6.9%
COc1ccccc1NC(=S)N(Cc1ccco1)Cc1cc2cc(C)ccc2[nH]c1=O	1.4%	16.4µM*	4.6%	?	?
CCOC(=O)N=Nc1c2ccccc2c2nc3no[nH]c3nc12	0.355µM*	1.46µM*	3.98µM*	?	?
O=C(CN1CCCCCCC1)NC(=O)NC1CCCCC1	26.2%	?	-0.1%	-2.5%	16.4µM*
COCCN(CC1CCCN(C2Cc3ccccc3C2)C1)C(=O)c1cccc(C)c1 (stereo not given)	-3.3%	6.8%	1.1%	-0.1%	0.9%
COC(=O)c1ccc(COc2cc([N+](=O)[O-])cc3cccnc23)o1	-20.3%	11.9%	-12.8%	-35.3%	4.5%
COc1cc(OC)cc(-c2nn[nH]n2)c1	-34.1%	-3.3%	-2.9%	9.4%	-33.1%
O=c1c2ccccc2nc(-c2ccccc2)n1Cc1ccc(Cl)cc1	?	1.5%	11.6%	9.8%	18.4µM*
CC(C)[C@H](CO)Nc1nc(NCc2ccc(S(N)(=O)=O)cc2)c2ncn(C(C)C)c2n1	4.5%	?	9.0%	18.4µM*	27.3%
COc1ccc2c(c1)nc(N)n2Cc1ccccc1	?	11.9%	?	3.9%	27.0%
COC(=O)Oc1ccc(/C=N/NC(=O)CSCc2ccc(Cl)cc2)cc1OC	-8.1%	-28.6%	15.8µM*	0.2%	?
O=[N+]([O-])c1ccc2nc(SCc3ccccc3Cl)sc2c1	?	14.2%	-2.5%	19.2%	13µM*
CCOCCn1c(CN2CCN(c3cccc(Cl)c3)CC2)nc2c1c(=O)n(C)c(=O)n2C	39.2%	?	-18.0%	-11.4%	-2.3%
